Hit rate of the full screen: of about 52,000 compounds, about 1,700 (3.3%) were called active. The sample holds actives, similar compounds and a random draw of the others, so the mix is not that of the screen. Cut-off read from the data, not from the text of the source: active = survival mostly below about 52% (no sharp cut-off); inactive = mostly above about 56%.

For the assay, the system named is Wild type. Kind of assay: growth inhibition of S. aureus wild type versus tarO mutant, primary screen, teichoic acid synthesis inhibitors, RN4220, OD600 (AID 463173). To be noted: S. aureus RN4220 wild type/DeltatarO growth, OD600, 18 h, hits give low values, screened at 18.75 µg/mL (by protocol).
Consider `Cc1ccc(OCC(=O)Nc2cccc(C(=O)OCc3cc(=O)n4c(C)csc4n3)c2)cc1`, for which the survival is 69% (inactive).

Turning to `CCOC(=O)CN(Cc1ccccc1)C(C(=O)NC1CCCCC1)c1ccc(C)cc1` (stereo not drawn), the survival was -2% (active).

For the compound `COc1ccc(-c2nn3c(-c4ccc(OC)cc4)nnc3c3ccccc23)cc1`, the survival was 73% (inactive).

In the case of `COc1ccc(S(=O)(=O)c2c(Nc3c(C)cccc3C)sc(C(=O)c3ccc4c(c3)OCO4)c2N)cc1`, the survival is 74% (inactive).

In the case of `CC(C)(C)C1CCc2c(sc(NC(=O)c3ccncc3)c2C(=O)Nc2ccccc2Cl)C1` (stereo not drawn), the survival is 84% (inactive).

As for `CCCC(=O)n1nc(-c2cccnc2)nc1NCc1ccc(OC)cc1`, the survival is 86% (inactive).

On to `O=C(NCc1ccccc1)C1CCN(c2ncnc3c2nc2n3CCCCC2)CC1`, for which the survival is 82% (inactive).

For the compound `COC(=O)c1sc2cccc(F)c2c1S(=O)(=O)Nc1cc(C)c(Cl)cc1OC`, the survival is 85% (inactive).

For the compound `CN(C)C(=O)C1Cc2ccccc2CN1S(=O)(=O)c1ccc(F)cc1` (stereo not drawn), the survival is 105% (inactive).

For the compound `CC(C)OCCCn1c(SCC(=O)c2ccccc2)nc2c(sc3ccccc32)c1=O`, the survival was 72% (inactive).

`Cc1cccc(CNC(=O)C2CCC(CNS(=O)(=O)c3ccc4c(c3)CCCC(=O)N4)CC2)c1` (stereo not drawn): the survival was 65% (inactive).

Consider `COc1ccc(-c2nc(C)c(CCNC(=O)c3ccc(C(F)(F)F)cc3)s2)cc1OC`, for which the survival is -4% (active).

Regarding `Cc1c(Cl)cccc1-c1ccc(C(=O)Nc2ccc3oc(-c4cccnc4)nc3c2)o1`, the survival is 79% (inactive).

Consider `COC(=O)c1sc(NC(=O)/C=C/c2ccc(OC)c(OC)c2)c(C(=O)OC)c1C`, for which the survival was 55% (inactive).

Take `O=C(Nc1ccc(F)cc1)c1oc2ccccc2c1NC(=O)C1CCCCC1`: the survival is 14% (inactive).

Regarding `COc1cc(O)ccc1-c1nc2cc(C)ccn2c1Nc1ccccc1C`, the survival is 73% (inactive).

On to `Cc1cccc(C)c1OCC(=O)N1CCC(c2nc3ccccc3o2)CC1`, for which the survival is 81% (inactive).

Consider `CCOC(=O)c1ccc(CN(Cc2ccc(OC)cc2)S(=O)(=O)c2cccc(C(F)(F)F)c2)cc1`, for which the survival is 73% (inactive).

For `Cc1cc2c(cc1C)-n1c(-c3ccccc3)c3c(=O)n(C)c(=O)n(C)c3c1C(c1ccco1)N2` (stereo not drawn), the survival was 88% (inactive).

On to `Cc1nn(-c2ccccc2)c2sc(C(=O)Nc3ccc(Cl)cc3Cl)cc12`, for which the survival was 72% (inactive).

In the case of `O=C(/C=C/c1cn(CC(O)CN2CCCCCC2)c2ccccc12)c1ccc(Br)cc1` (stereo not drawn), the survival was 14% (active).

`Cc1c(C(=O)OCC2CCCCC2)[nH]c2c1C(=O)CC(c1ccccc1Cl)C2` (stereo not drawn): the survival is 92% (inactive).

Take `CCOc1ccc(CCNC(=O)c2nnc(Cc3cc(OC)c(OC)c(OC)c3)o2)cc1OCC`: the survival is 85% (inactive).

Turning to `COc1ccc(-c2onc(C)c2C)cc1S(=O)(=O)NCCc1ccccc1`, the survival was 57% (inactive).

In the case of `O=C(c1cccc(Cl)c1)N1CCC(c2nc3c(nnn3Cc3ccc(F)cc3F)c(=O)[nH]2)CC1`, the survival was 9% (active).

With `COc1ccc2cc3cc(C(=O)NCc4ccc(C)cc4)oc3nc2c1`, the survival is 89% (inactive).

Turning to `COc1cc2ccccc2cc1C(=O)Nc1ccc2oc(-c3ccccc3)nc2c1`, the survival is 4% (active).

For `COc1ccccc1CNC(=O)CN1C(=O)CSc2ccc(S(=O)(=O)N3CCCCC3)cc21`, the survival was 83% (inactive).

Consider `Cc1ccc(CNC(=O)CSCc2nc(-c3cccc(C)c3)oc2C)cc1`, for which the survival was -1% (active).

As to `Cc1ccccc1Nc1c(-c2cccnc2)nc2ccc(Cl)cn12`, the survival is 81% (inactive).

Consider `Cc1ccccc1C(=O)NCc1ccc2c(c1)CCN2C(=O)c1ccccc1`, for which the survival was 71% (inactive).

For the compound `COc1ccccc1OCCCCn1c(C2CC(=O)N(c3ccccc3Cl)C2)nc2ccccc21` (stereo not drawn), the survival is 85% (inactive).

For the compound `CCOC(=O)c1ccccc1NC(=O)c1ccncc1`, the survival is 94% (inactive).

In the case of `CCCn1c2ccccc2c2cnn(CC(=O)NCCc3ccc(OCC)cc3)c(=O)c21`, the survival was -6% (active).

For the compound `Cc1ccc(NC(=O)Cn2c(=O)ccc3cc(S(=O)(=O)N4CCCC4)ccc32)cc1N(C)C`, the survival is 0% (active).

On to `Cc1cc(C)cc(NC(c2cccc(Cl)c2)c2nnc(-c3ccccc3)o2)c1` (stereo not drawn), for which the survival is 91% (inactive).

With `Cc1ccc(OCCCCn2cnc3ccccc32)cc1`, the survival was 29% (active).

As for `Cc1cccc(NC(=O)Cn2c(=O)sc3ccccc32)c1`, the survival was 119% (inactive).

For `COc1cc(OC)c(Nc2c3c(nc4nc(-c5cccs5)nn24)CCCC3)cc1Cl`, the survival was 85% (inactive).

On to `CCCn1c(SCC(O)c2ccccc2)nc2ccccc21` (stereo not drawn), for which the survival is 86% (inactive).

Take `Cc1ccc(F)cc1NC(=O)c1ccc(Cn2nc(N3CCN(c4ccccc4)CC3)ccc2=O)o1`: the survival is 127% (inactive).

In the case of `Cc1cc(NC(=O)c2cccs2)cc(-c2nc3cc(Cl)ccc3o2)c1O`, the survival was 87% (inactive).

Turning to `Cc1ccc(C(=O)N2CCCCC2)cc1NC(=O)c1nsc2ccccc12`, the survival was -6% (active).

Turning to `COc1ccc(C(=O)N2c3ccc(C)cc3C(C)(c3ccccc3)CC2(C)C)cc1` (stereo not drawn), the survival was 45% (inactive).

Consider `COc1ccccc1NC(=O)CSc1nncn2c1cc1sccc12`, for which the survival was 96% (inactive).

Consider `COc1ccc(-c2cc(C(F)(F)F)nc(SCCC(=O)Nc3cccc(O)c3)n2)cc1`, for which the survival was 80% (inactive).

Consider `O=C(CNS(=O)(=O)c1ccc(Cl)cc1)NC1CCCC1`, for which the survival was 103% (inactive).

Take `Cc1ccc(OCC(=O)OCc2cc(=O)n3nc(C4CCCCC4)sc3n2)cc1C`: the survival was 79% (inactive).

As for `CCCOc1ccc(C(=O)Nc2sc3c(c2C(=O)OCC)CCCCC3)cc1`, the survival was 27% (inactive).

Consider `Cc1ccc2c(c1)sc1nc(=O)n(-c3ccc(Cl)c(Cl)c3)c(=O)n12`, for which the survival was -4% (active).

Consider `COc1ccccc1NC(=O)c1cc2c(C)nn(-c3ccccc3)c2s1`, for which the survival is 1% (active).

Regarding `O=C(CN1C=NS(=O)(=O)c2ccc(C(F)(F)F)cc21)Nc1cccc(C(F)(F)F)c1`, the survival was 76% (inactive).

Take `CN(C)c1ccc(CNC(=O)CCC(=O)N2Cc3ccccc3Oc3ncccc32)cc1`: the survival is 77% (inactive).

Take `CCOC(=O)Cc1c(C)nc2cc(-c3ccc(C(C)(C)C)cc3)nn2c1C`: the survival is -2% (active).

As to `CC1CCN(C(=O)CSc2n[nH]c(-c3ccc(F)cc3)n2)CC1`, the survival was 76% (inactive).

On to `CCc1nc2c(cnn2-c2ccc(C)cc2)c(=O)n1Cc1ccccc1`, for which the survival was 22% (inactive).

For the compound `Cc1ccccc1Nc1c(-c2ccc(Cl)cc2)nc2c(C)cccn12`, the survival is 73% (inactive).

Take `CCOc1ccc(CNCCSc2nnnn2C)cc1OC`: the survival is 72% (inactive).

With `CCOCN(C(=O)Cn1c(COC)nc2ccccc21)c1c(C)cccc1CC`, the survival is 111% (inactive).

In the case of `Cc1ccc(C)c(N2CCN(S(=O)(=O)c3ccc4oc(=O)c5ncn(C)c5c4c3)CC2)c1`, the survival is 81% (inactive).

As to `Cc1cccc(-c2nc(SCC(=O)Nc3cccc(C(F)(F)F)c3)n3[nH]c(=O)cc3n2)c1`, the survival was -3% (active).

In the case of `Cc1cc(C)cc(Nc2ncnc3sc4c(c23)CCCC4)c1`, the survival is -3% (active).

In the case of `CCOc1ccccc1CNC(=O)c1ccc(N2Cc3ccccc3Oc3ncccc32)s1`, the survival is 84% (inactive).

`COc1cc(OC)c(NC(=O)c2c(C)oc3ncn(C)c(=O)c23)cc1Cl`: the survival is 88% (inactive).

Regarding `COc1ccccc1NS(=O)(=O)c1cn(C)c(C)n1`, the survival was 10% (active).

Regarding `O=C(Oc1cccc2cccnc12)c1ccccc1`, the survival is 1% (active).

Take `COc1ccc(CCNc2nc3c(-c4cccc(C(F)(F)F)c4)nnn3c3ccccc23)cc1OC`: the survival is 83% (inactive).

For the compound `CC(C)(C)C1CCc2c(sc(NC(=O)c3ccccc3F)c2C(=O)NCc2ccco2)C1` (stereo not drawn), the survival is 70% (inactive).

In the case of `CCCCN1C(C(=O)c2ccccc2)=C(OC(C)=O)c2ccccc2S1(=O)=O`, the survival is -2% (active).

For `Cc1ccc(C)c(N2CCN(C(=O)c3cc(C)nc4c3c(C)nn4-c3ccccc3)CC2)c1`, the survival was 134% (inactive).

Turning to `Cc1cc(C)c2nc(N(Cc3cccnc3)C(=O)CCS(=O)(=O)c3ccccc3)sc2c1`, the survival was 59% (inactive).

With `CCn1c(CNC(=O)c2ccc(OC)cc2)nnc1SCC(=O)Nc1ccc(C)cc1`, the survival was 125% (inactive).

As for `Clc1ccc(Nc2c(-c3ccccc3Cl)nc3ccc(Cl)cn23)cc1`, the survival is 25% (inactive).

Turning to `O=C(CSc1nc(-c2ccccc2)cn1-c1ccccc1)Nc1ccccc1`, the survival was 68% (inactive).

In the case of `CCN(CC)C(=O)Cn1c(=O)n(-c2ccc(Cl)cc2)c(=O)c2c3c(sc21)CCC3`, the survival was 73% (inactive).

In the case of `CC1(C)N=C2C(=[N+]1[O-])CCC/C2=N/O`, the survival is 110% (inactive).

For `O=C(/C=C/c1ccc(Cl)cc1)Nc1nc(-c2cccs2)ns1`, the survival was 75% (inactive).

`Cn1c(=O)c2cc(C(=O)NC3CCCCCC3)sc2c2ccccc21`: the survival is 89% (inactive).

For the compound `COc1cccc(NS(=O)(=O)c2ccc3c(c2)[C@H]2C=CC[C@H]2[C@@H](c2ccccc2Cl)N3)c1`, the survival was 131% (inactive).

With `Cc1cc(C)n(CCc2nc3c4ccccc4nc(SCc4ccc(F)cc4)n3n2)n1`, the survival was 85% (inactive).

Turning to `CN1CCc2c(sc3nc(=S)[nH]c(N)c23)C1`, the survival was 109% (inactive).

With `COc1ccc(-n2nc3c(N4CCC(C(=O)NC5CCCCC5)CC4)nnc(C)c3c2C)cc1`, the survival was 73% (inactive).

Regarding `CCN1CCN(C(c2ccc(OC)cc2)c2c(O)cc(C)n(Cc3ccco3)c2=O)CC1` (stereo not drawn), the survival was 71% (inactive).

Turning to `COc1ccc(CCC(=O)NCCc2csc(-c3ccc(C(F)(F)F)cc3)n2)cc1`, the survival was 80% (inactive).

Turning to `O=C(CCn1ccc2cc(S(=O)(=O)N3CCCC3)ccc21)NCc1cccc(Cl)c1`, the survival is -1% (active).

Take `CCOc1ccc(NC(=O)CC2C(=O)N(c3ccccc3)C(=O)N2C2CCCCC2)cc1` (stereo not drawn): the survival was 69% (inactive).

Regarding `Cc1cccc(-c2nc3ccccc3n2Cc2ccccc2)c1`, the survival was 1% (active).

Regarding `CCOc1cc(CNc2ccc(C(=O)O)cc2)ccc1OCc1ccccc1`, the survival is 57% (inactive).

For `CCCN(Cc1cccs1)C(=O)Nc1ccc(Br)cc1F`, the survival is 76% (inactive).

On to `CC(C)(C)C1CCc2c(sc(NC(=O)c3cccc(Cl)c3)c2C(N)=O)C1` (stereo not drawn), for which the survival was 75% (inactive).

As for `CCC(=O)N1CCc2cc(CNS(=O)(=O)c3cccs3)ccc21`, the survival was 89% (inactive).

Regarding `O=C(Cn1c(=O)n(CCc2ccccc2)c(=O)c2cccnc21)Nc1ccc(F)cc1`, the survival was 80% (inactive).

As to `Cc1cc(Cl)ccc1NS(=O)(=O)c1c(C(=O)N2CCCCCC2)c(C)n(C)c1C`, the survival was 77% (inactive).

The values are drawn from PubChem BioAssay AID463173 (ICCB-Longwood Screening Facility, Harvard Medical School, 2010).
